# In PubChem BioAssay AID493248 (Broad Institute, 2011):
# The whole screen tested about 2,300 compounds, of which about 1,400 (61%) were called active. Roughly 7% stayed inconclusive and do not appear here. No rule for the calls is given here. So high a share suggests a set chosen from earlier hits. These entries were drawn from the full list. Potency and affinity values are given separately.
# Target: FAD-linked sulfhydryl oxidase ALR (Homo sapiens) (UniProt P55789)
# Experiment: ALR-catalysed DTT oxidation blockers – biochemical, H2O2 detection, luminescence, cherry-pick, dose response (AID 493248)
# Settings: purified ALR, H2O2 HRP-luminol luminescence; at 10 µM (top of the series)
# Sequence of FAD-linked sulfhydryl oxidase ALR (Homo sapiens) (P55789 whole entry, looked up): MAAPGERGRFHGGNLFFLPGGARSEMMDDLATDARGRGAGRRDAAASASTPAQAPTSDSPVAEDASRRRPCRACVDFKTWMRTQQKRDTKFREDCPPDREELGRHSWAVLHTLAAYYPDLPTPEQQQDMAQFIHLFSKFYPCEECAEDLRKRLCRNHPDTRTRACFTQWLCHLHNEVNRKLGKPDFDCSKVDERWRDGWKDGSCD
row,Compound,"activity change, negative = inhibition"
1,S=c1[nH]nc(-c2ccco2)n1/N=C/C=C/c1ccccc1,-45.1%
2,CC1CCCCC1n1c(-c2cccnc2)n[nH]c1=S (stereo unspecified),-2.8%
3,COc1ccc(-c2n[nH]c(=S)n2Cc2ccco2)cc1,-32.4%
4,C=CCn1c(-c2sccc2C)n[nH]c1=S,0.591%
5,N#Cc1ccccc1S(=O)(=O)N1CCN(C(=O)Cc2coc3cc(O)ccc23)CC1,-102%
6,CCN(C=NC1=NN(c2cccc(C(F)(F)F)c2)CC1)CC,4.04%
7,COC(=O)c1[nH]c2cc(OC)ccc2c1N=CN(C)C,-64.5%
8,CCc1ccc(OC)c(-c2csc(N)n2)c1,3.63%
9,O=c1oc(-c2ccc(F)cc2)nc2ccsc12,-52.7%
10,O=C(Nc1ccccc1N1CCCCC1)c1cnccn1,-36.5%
11,Cc1ccc(C(=O)C2CCN(CC(=O)Nc3ccc(N(C)C)cc3)CC2)cc1,-106%
12,C=CCn1c(-c2ccc(N)cc2)nc2ccccc21,-33.2%
13,C=CCn1c(-c2cc(OC)cc(OC)c2)n[nH]c1=S,-54.8%
14,Cc1nnc(N2CCN(Cc3ccccc3)CC2)[nH]c1=O,42.6%
15,CCN(C(=O)CN1CCN(c2cccc(Cl)c2)CC1)c1c(N)n(Cc2ccccc2)c(=O)[nH]c1=O,-43.8%
16,CCn1c(=O)c2c3c(sc2n2c(=S)[nH]nc12)CCC3,-18.2%
17,COc1cccc(/C=N/NC(=O)CNC(=O)c2ccncc2)c1O,-31.5%
18,COc1cc(/C=N\NC(=O)c2ccc(-c3ccccc3)cc2)cc(OC)c1O,-59.8%
19,COc1cc2c(ccc3cc(OC)c(OC)c(O)c32)cc1O,-112%
20,Cc1nc2ccc(-c3ccccc3)cc2o1,-7.02%
21,c1c2c(cc3sc(N4CCCCC4)nc13)OCO2,-5.07%
22,C[C@H](NC(=O)c1cc2c(cn1)[nH]c1ccccc12)C(=O)O,-94.7%
23,O=C(O)c1[nH]c2ccccc2c1NS(=O)(=O)Cc1ccccc1,-42.2%

row,Compound,"activity change, negative = inhibition"
1,CCCn1cnc2cc(NCc3cccc(OC)c3)ccc21,395%
2,Cn1cnc2cc(NCc3ccccc3O)ccc21,297%
3,Oc1ccc(-c2n[nH]c(=S)n2Cc2ccco2)cc1,-29.1%
4,COc1ccc(C(=O)N/N=C(\Cc2ncc[nH]2)c2ccccc2)cc1,-40%
5,Cc1[nH]nc(-c2ccc(O)cc2O)c1Oc1ccccc1,-84.3%
6,COc1ccc(S(=O)(=O)n2nc(OC(=O)c3ccco3)cc2N)cc1,-55.8%
7,O=C1NN(c2ccccc2)C(=O)/C1=C\c1ccccc1,-5.6%
8,N/C(=N\N=C\c1ccc(O)cc1)c1nonc1N,-84.5%
9,Nc1cc(C(F)(F)F)ccc1C(=O)O,8.42%
10,COc1ccccc1N1CC(C(=O)Nc2nnc(SCc3cccnc3)s2)CC1=O (stereo unspecified),-17.9%
11,COC(=O)c1ccc(-c2nc3cc(N)ccc3o2)cc1,72.5%
12,Cc1ccc(C)c(-c2nc3cc(N)ccc3o2)c1,-81.2%
13,Nc1ccc2nc(-c3cccs3)[nH]c2c1,-80%
14,Cc1ccc(-c2nc3cc(N)ccc3o2)c(C)c1,19.5%
15,COc1ccc(-c2cc(C(F)F)n3ncc(C(=O)n4ccnc4C)c3n2)cc1,-48%
16,CCCN1CCC(=O)N([C@H](CSc2ccc(OC)cc2)CC(C)C)CC1,20.7%
17,O=C(O)CCn1c2c(c3ccccc31)CCCC2,5.37%
18,Cc1ccc(Nc2nnns2)cc1C,-6.48%
19,Cc1ccc(NCCC(=O)c2cccs2)cc1C,-51.1%
20,CN(C)c1ccc(CN(C(=O)c2cc3ccccc3oc2=O)C2CCS(=O)(=O)C2)cc1 (stereo unspecified),-17.6%
21,COc1ccc(NC2CCCN(C(=O)c3ccc(C)nc3)C2)cc1 (stereo unspecified),289%
22,S=c1[nH]nc(-c2ccncc2)n1Cc1ccco1,-47.7%
23,Cc1cccc(C(=O)N2CCCC(N3CCN(c4ccc(F)cc4)CC3)C2)n1 (stereo unspecified),-66.1%
